# Experimental data: PubChem BioAssay (NCI)
# This is part of a sample that, as a whole, favours compounds with a hit. Of some 79,000 tested, about 15% had one in any assay. Values without a mark were called inactive. Calls of active or inactive are those of the source. Rule as the data show it: active = growth inhibition above about 70%; inactive = the rest.
# How the values were obtained:
# [1] = NCI Yeast Anticancer Drug Screen. Data for the rad52 strain (AID 147);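 also: 0% = growth of vehicle-treated control cultures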; conditions: S. cerevisiae rad52 mutant growth inhibition, active compounds read high
# Summary of the method: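 Vehicle-treated cultures served as the reference for growth inhibition of compound-exposed yeast bearing a DNA repair mutation.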
# [2] = NCI Yeast Anticancer Drug Screen. Data for the wt1 strain (AID 149);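 also: 0% = growth of vehicle-treated wt1 cultures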; conditions: S. cerevisiae wt1 strain (SPY 50644) growth inhibition, active compounds read high
# Summary of the method: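 wt1 yeast, compound-treated; % growth inhibition vs vehicle control.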
# [3] = NCI Yeast Anticancer Drug Screen. Data for the rad50EPP+ strain (AID 151);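 also: 0% = growth of vehicle-treated control cultures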; conditions: S. cerevisiae rad50 mutant strain, active compounds read high
# Summary of the method: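 In this screen, rad50EPP+ yeast were exposed to compounds. Growth inhibition was scored against vehicle-treated controls.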
# [4] = NCI Yeast Anticancer Drug Screen. Data for the mgt1 strain (AID 153); conditions: S. cerevisiae mgt1 mutant growth inhibition, active compounds read high
# Summary of the method: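 mgt1 strain exposed; growth vs vehicle control recorded as inhibition.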
# [5] = NCI Yeast Anticancer Drug Screen. Data for the rad50 strain (AID 155);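 also: 0% = growth of vehicle-only cultures of the same strain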; conditions: S. cerevisiae rad50 strain growth inhibition, active compounds read high
# Summary of the method: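 Genetically altered yeast (DNA repair pathway); compound treatment; growth inhibition vs vehicle ctrl.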
# [6] = NCI Yeast Anticancer Drug Screen. Data for the mec2-1 strain (AID 157); conditions: S. cerevisiae mec2-1 strain, active compounds read high
# Summary of the method: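 Vehicle-treated cultures served as reference for growth inhibition of compound-exposed mec2-1 yeast.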
# [7] = NCI Yeast Anticancer Drug Screen. Data for the rad14 strain (AID 159);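 also: 0% = growth of vehicle-treated control cultures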; conditions: S. cerevisiae rad14 strain growth inhibition, active compounds read high
# Summary of the method: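 Test compounds were applied to a repair-deficient yeast strain. Its growth was then compared with that of cultures given vehicle alone, and inhibition was expressed relative to those controls.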
# [8] = NCI Yeast Anticancer Drug Screen. Data for the sgs1 mgt1 strain (AID 161);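 also: 0% = growth of cultures given vehicle only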; conditions: S. cerevisiae sgs1 mgt1 strain, active compounds read high
# Summary of the method: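 Mutant yeast exposed to compound; growth scored against vehicle-only wells.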
# [9] = NCI Yeast Anticancer Drug Screen. Data for the CLN2oe strain (AID 163);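 also: 0% = growth of vehicle-only control cultures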; conditions: S. cerevisiae CLN2oe strain, active compounds read high
# Summary of the method: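 Inhibition relative to vehicle-treated yeast is reported. Cells: strain with genetic alteration in cell-cycle control, grown with compound.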
# [10] = NCI Yeast Anticancer Drug Screen. Data for the cln2 rad14 strain (AID 165);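 also: 0% = growth equal to vehicle treated cultures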; conditions: S. cerevisiae cln2 rad14 strain, active compounds read high
# Summary of the method: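 Each compound was tested on cln2 rad14 yeast. Inhibition of growth was calculated against vehicle-exposed controls.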
# [11] = NCI Yeast Anticancer Drug Screen. Data for the bub3 strain (AID 167); conditions: S. cerevisiae bub3 mutant strain, active compounds read high
# Summary of the method: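 Yeast carrying a defined mutation is treated with each compound, and growth is compared with that of vehicle-exposed cells to give inhibition.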
# [12] = NCI Yeast Anticancer Drug Screen. Data for the wt2 strain (AID 169);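 also: 0% = growth of vehicle-treated yeast cultures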; conditions: S. cerevisiae wt2 strain growth inhibition, active compounds read high
# Summary of the method: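 Inhibition of yeast growth was determined after compound treatment, normalised to controls receiving only vehicle.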
# [13] = NCI Yeast Anticancer Drug Screen. Data for the mlh1 strain (AID 171);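 also: 0% = growth of vehicle-treated control cultures of the same strain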; conditions: S. cerevisiae mlh1 strain growth inhibition, active compounds read high
# Summary of the method: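 Vehicle-normalised growth inhibition of a repair- or checkpoint-altered yeast strain following compound treatment.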
# [14] = NCI Yeast Anticancer Drug Screen. Data for the mlh1 rad18 strain (AID 175); conditions: S. cerevisiae mlh1 rad18 strain growth inhibition, active compounds read high
# Summary of the method: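 Vehicle-treated cultures served as the reference for growth inhibition in a yeast strain carrying DNA damage repair alterations exposed to each compound.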
# [15] = NCI Yeast Anticancer Drug Screen. Data for the sgs1 strain (AID 173);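 also: 0% = growth of vehicle-only control cultures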; conditions: S. cerevisiae sgs1 mutant, active compounds read high
# Summary of the method: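 Screen format: yeast with repair or checkpoint alterations, compound exposure, growth read relative to vehicle.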
# [16] = NCI Yeast Anticancer Drug Screen. Data for the rad18 strain (AID 177); conditions: S. cerevisiae rad18 mutant growth inhibition, active compounds read high
# Summary of the method: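 Test articles were incubated with altered yeast defective in DNA damage repair. Results are given as inhibition of growth versus vehicle.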
# [17] = at 5.0 µM (retest, dose inferred, filed as 0.5)
# [18] = at 50.0 µM (retest, dose inferred, filed as 5.0)
smiles,measurement,setting,value
O=[N+]([O-])c1cn[n+]([O-])c2ccccc12,growth inhibition,[1]; at 1.2 µM,33%
same,growth inhibition,[1]; at 3.7 µM,59%
same,growth inhibition,[1]; at 11.0 µM,90% (active)
same,growth inhibition,[1]; at 33.0 µM,97% (active)
same,growth inhibition,[1]; at 100.0 µM,99% (active)
same,growth inhibition,[2]; at 1.2 µM,0%
same,growth inhibition,[2]; at 3.7 µM,16%
same,growth inhibition,[2]; at 11.0 µM,34%
same,growth inhibition,[2]; at 33.0 µM,93% (active)
same,growth inhibition,[2]; at 100.0 µM,99% (active)
same,growth inhibition,[3]; at 1.2 µM,61%
same,growth inhibition,[3]; at 3.7 µM,90% (active)
same,growth inhibition,[3]; at 11.0 µM,96% (active)
same,growth inhibition,[3]; at 33.0 µM,99% (active)
same,growth inhibition,[3]; at 100.0 µM,100% (active)
same,growth inhibition,[4]; at 1.2 µM,10%
same,growth inhibition,[4]; at 3.7 µM,-5%
same,growth inhibition,[4]; at 11.0 µM,33%
same,growth inhibition,[4]; at 33.0 µM,99% (active)
same,growth inhibition,[4]; at 100.0 µM,99% (active)
same,growth inhibition,[5]; at 1.2 µM,14%
same,growth inhibition,[5]; at 3.7 µM,58%
same,growth inhibition,[5]; [17],25%
same,growth inhibition,[5]; at 11.0 µM,85% (active)
same,growth inhibition,[5]; at 33.0 µM,97% (active)
same,growth inhibition,[5]; [18],97% (active)
same,growth inhibition,[5]; at 50.0 µM,89.3% (active)
same,growth inhibition,[5]; at 100.0 µM,99% (active)
same,growth inhibition,[6]; at 1.2 µM,17%
same,growth inhibition,[6]; at 3.7 µM,10%
same,growth inhibition,[6]; [17],-31%
same,growth inhibition,[6]; at 11.0 µM,52%
same,growth inhibition,[6]; at 33.0 µM,97% (active)
same,growth inhibition,[6]; [18],99% (active)
same,growth inhibition,[6]; at 50.0 µM,91.8% (active)
same,growth inhibition,[6]; at 100.0 µM,99% (active)
same,growth inhibition,[7]; at 1.2 µM,21%
same,growth inhibition,[7]; at 3.7 µM,43%
same,growth inhibition,[7]; at 11.0 µM,91% (active)
same,growth inhibition,[7]; at 33.0 µM,99% (active)
same,growth inhibition,[7]; at 100.0 µM,99% (active)
same,growth inhibition,[8]; [17],38%
same,growth inhibition,[8]; [18],99% (active)
same,growth inhibition,[8]; at 50.0 µM,90.3% (active)
same,growth inhibition,[9]; at 1.2 µM,0%
same,growth inhibition,[9]; at 3.7 µM,11%
same,growth inhibition,[9]; at 11.0 µM,14%
same,growth inhibition,[9]; at 33.0 µM,84% (active)
same,growth inhibition,[9]; at 100.0 µM,99% (active)
same,growth inhibition,[10]; [17],7%
same,growth inhibition,[10]; [18],98% (active)
same,growth inhibition,[10]; at 50.0 µM,92% (active)
same,growth inhibition,[11]; at 1.2 µM,-1%
same,growth inhibition,[11]; at 3.7 µM,-12%
same,growth inhibition,[11]; [17],-28%
same,growth inhibition,[11]; at 11.0 µM,0%
same,growth inhibition,[11]; at 33.0 µM,99% (active)
same,growth inhibition,[11]; [18],99% (active)
same,growth inhibition,[11]; at 50.0 µM,89.5% (active)
same,growth inhibition,[11]; at 100.0 µM,99% (active)
same,growth inhibition,[12]; at 1.2 µM,-18%
same,growth inhibition,[12]; at 3.7 µM,5%
same,growth inhibition,[12]; at 11.0 µM,75% (active)
same,growth inhibition,[12]; at 33.0 µM,100% (active)
same,growth inhibition,[12]; at 100.0 µM,99% (active)
same,growth inhibition,[13]; at 1.2 µM,10%
same,growth inhibition,[13]; at 3.7 µM,6%
same,growth inhibition,[13]; at 11.0 µM,39%
same,growth inhibition,[13]; at 33.0 µM,95% (active)
same,growth inhibition,[13]; at 100.0 µM,99% (active)
same,growth inhibition,[14]; [17],38%
same,growth inhibition,[14]; [18],97% (active)
same,growth inhibition,[14]; at 50.0 µM,92% (active)
COc1ccc(C(=O)/C=C\c2ccc(Cl)c(Cl)c2)cc1,growth inhibition,[1]; at 1.2 µM,16%
same,growth inhibition,[1]; at 3.7 µM,15%
same,growth inhibition,[1]; at 11.0 µM,19%
same,growth inhibition,[1]; at 33.0 µM,34%
same,growth inhibition,[1]; at 100.0 µM,56%
same,growth inhibition,[2]; at 1.2 µM,26%
same,growth inhibition,[2]; at 3.7 µM,26%
same,growth inhibition,[2]; at 11.0 µM,29%
same,growth inhibition,[2]; at 33.0 µM,43%
same,growth inhibition,[2]; at 100.0 µM,81% (active)
same,growth inhibition,[3]; at 1.2 µM,12%
same,growth inhibition,[3]; at 3.7 µM,10%
same,growth inhibition,[3]; at 11.0 µM,16%
same,growth inhibition,[3]; at 33.0 µM,31%
same,growth inhibition,[3]; at 100.0 µM,24%
same,growth inhibition,[4]; at 1.2 µM,7%
same,growth inhibition,[4]; at 3.7 µM,-38%
same,growth inhibition,[4]; at 11.0 µM,-4%
same,growth inhibition,[4]; at 33.0 µM,25%
same,growth inhibition,[4]; at 100.0 µM,70% (active)
same,growth inhibition,[5]; at 1.2 µM,4%
same,growth inhibition,[5]; at 3.7 µM,7%
same,growth inhibition,[5]; [17],53%
same,growth inhibition,[5]; at 11.0 µM,6%
same,growth inhibition,[5]; at 33.0 µM,34%
same,growth inhibition,[5]; [18],68%
same,growth inhibition,[5]; at 50.0 µM,69.5%
same,growth inhibition,[5]; at 100.0 µM,71% (active)
same,growth inhibition,[6]; at 1.2 µM,-7%
same,growth inhibition,[6]; at 3.7 µM,0%
same,growth inhibition,[6]; [17],47%
same,growth inhibition,[6]; at 11.0 µM,7%
same,growth inhibition,[6]; at 33.0 µM,23%
same,growth inhibition,[6]; [18],58%
same,growth inhibition,[6]; at 50.0 µM,59.6%
same,growth inhibition,[6]; at 100.0 µM,68%
same,growth inhibition,[7]; at 1.2 µM,-19%
same,growth inhibition,[7]; at 3.7 µM,-20%
same,growth inhibition,[7]; at 11.0 µM,-30%
same,growth inhibition,[7]; at 33.0 µM,-17%
same,growth inhibition,[7]; at 100.0 µM,42%
same,growth inhibition,[8]; [17],-18%
same,growth inhibition,[8]; [18],80% (active)
same,growth inhibition,[8]; at 50.0 µM,70.8% (active)
same,growth inhibition,[9]; at 1.2 µM,12%
same,growth inhibition,[9]; at 3.7 µM,10%
same,growth inhibition,[9]; at 11.0 µM,8%
same,growth inhibition,[9]; at 33.0 µM,22%
same,growth inhibition,[9]; at 100.0 µM,69%
same,growth inhibition,[10]; [17],18%
same,growth inhibition,[10]; [18],77% (active)
same,growth inhibition,[10]; at 50.0 µM,57.6%
same,growth inhibition,[11]; at 1.2 µM,0%
same,growth inhibition,[11]; at 3.7 µM,2%
same,growth inhibition,[11]; [17],12%
same,growth inhibition,[11]; at 11.0 µM,-3%
same,growth inhibition,[11]; at 33.0 µM,29%
same,growth inhibition,[11]; [18],80% (active)
same,growth inhibition,[11]; at 50.0 µM,74.6% (active)
same,growth inhibition,[11]; at 100.0 µM,67%
same,growth inhibition,[12]; at 1.2 µM,15%
same,growth inhibition,[12]; at 3.7 µM,0%
same,growth inhibition,[12]; at 11.0 µM,12%
same,growth inhibition,[12]; at 33.0 µM,37%
same,growth inhibition,[12]; at 100.0 µM,76% (active)
same,growth inhibition,[13]; at 1.2 µM,11%
same,growth inhibition,[13]; at 3.7 µM,12%
same,growth inhibition,[13]; at 11.0 µM,-11%
same,growth inhibition,[13]; at 33.0 µM,15%
same,growth inhibition,[13]; at 100.0 µM,64%
same,growth inhibition,[15]; at 1.2 µM,10%
same,growth inhibition,[15]; at 3.7 µM,5%
same,growth inhibition,[15]; at 11.0 µM,11%
same,growth inhibition,[15]; at 33.0 µM,44%
same,growth inhibition,[15]; at 100.0 µM,67%
same,growth inhibition,[16]; at 1.2 µM,-17%
same,growth inhibition,[16]; at 3.7 µM,-35%
same,growth inhibition,[16]; at 11.0 µM,-44%
same,growth inhibition,[16]; at 33.0 µM,-6%
same,growth inhibition,[16]; at 100.0 µM,52%
